# From ChEMBL document CHEMBL1157539, “Thousands of chemical starting points for antimalarial lead identification” (Nature, 2010)
# Several values for one entry are separate records, joined by “and”; a condition that tells them apart may be missing. Identical values can stand only once.
# Legend:
# Type in all cases: functional
# Plasmodium falciparum [1] = assay: GSK_TCMDC: Inhibition of Plasmodium falciparum 3D7 in whole red blood cells, using parasite LDH activity as an index of growth. Test compounds present at 2uM
# Plasmodium falciparum [2] = assay: GSK_TCMDC: Inhibition of Plasmodium falciparum Dd2 in whole red blood cells, using parasite LDH activity as an index of growth. Test compounds present at 2uM
# HepG2 = assay: GSK_TCMDC: Percent inhibition of human HepG2 cell line. Test compounds present at 10uM.
SMILES,Inhibition (Plasmodium falciparum [1]),Inhibition (Plasmodium falciparum [2]),Inhibition (HepG2)
CCOc1ccc(CN(CCc2ccc3c(c2)OCO3)Cc2cc(OC)ccc2O)cc1.O=C(O)C(=O)O,96%,88%,3%
CC(=O)C1(c2ccccc2)CCN(CCC2(c3ccc(Cl)c(Cl)c3)CN(C(=O)Nc3cc(F)cc(F)c3)CCO2)CC1 (stereo unspecified),86%,20%,2%
COCC(=O)N(Cc1cccc(-c2ccc(CNCCc3ccccc3)cc2)c1)C1CCN(Cc2ccccc2)CC1.O=C(O)C(F)(F)F,93%,45%,44%
O=C(Nc1cc(C(F)(F)F)cc(C(F)(F)F)c1)N1CCC(CN2CCC(c3c[nH]c4ccccc34)CC2)CC1,100%,99%,42%
Cc1cc(NC(=O)[C@@H](Nc2ccc(C#N)c3ccccc23)C2CCCCC2)ccc1F.O=C(O)C(F)(F)F,95%,83%,10%
COc1cc2c(c(OC)c1OC)C[C@H]1c3c(cc4c(c3-2)OCO4)CCN1C,84%,30%,7%
CC(Cc1ccc(NC(=O)CCNCc2ccccc2)cc1)NCCc1cccc(Cl)c1 (stereo unspecified),100%,100%,100%
CC[C@H]1CN2CC[C@@H]1C[C@H]2[C@H](O)c1cc(N2CCCC(C)(C)C2)nc2ccc(OC)cc12,100%,72%,25%
O=C(/C=C/c1cccs1)NC1CCC(CN2CCC(c3c[nH]c4ccccc34)CC2)CC1 (stereo unspecified),82%,29%,33%
CC(Cc1ccc(OCCCCOc2ccccc2)cc1)NCCC1CCCN1C (stereo unspecified),99%,98%,100%
CCN(Cc1ccccc1)CC(O)c1ccc(Cl)c(Cl)c1.Cl (stereo unspecified),96%,71%,2%
O=C(/C=C/c1ccc(Cl)c(Cl)c1)N1CCC(CN2CCC(c3c[nH]c4ccc(O)cc34)CC2)CC1,100%,100%,44%
Cc1ccc(CC(C)NCC(O)c2cccc(C(F)(F)F)c2)cc1F.Cl (stereo unspecified),97%,91%,15%
O=C(/C=C/c1ccc(Cl)c(Cl)c1)NC1CCC(CN2CCC(c3c[nH]c4ccccc34)C(O)C2)CC1 (stereo unspecified),100%,87%,30%
O=C(NCc1ccc(S(=O)(=O)N2CCC(CN3CCC(c4c[nH]c5ccccc45)CC3)CC2)s1)c1ccccc1,92%,21%,32%
C[C@@H](CC1CCCCC1)NCc1ccccc1O,98%,67%,9%
NCc1ccc(-c2ccccc2CN(C(=O)Nc2ccccc2)C2CCN(Cc3ccccc3)CC2)cc1.O=C(O)C(F)(F)F,100%,35%,36%
CC(Cc1ccc(OC2CCCCC2)cc1)NCC(O)c1cccc(Cl)c1.Cl (stereo unspecified),99%,99%,66%
CN1CC=C(c2c[nH]c3ccc(Oc4ccccc4)cc23)CC1.O=C(O)C(=O)O,98%,98%,40%
c1ccc(C(OCCC2CCN(Cc3cccnc3)CC2)c2ccccc2)cc1,99%,98%,12%
O=C(NC1CCC(CN2CCC(c3c[nH]c4ccccc34)CC2)CC1)c1cc2ccccc2s1 (stereo unspecified),98% and 100%,68% and 43%,44%
Cl.O=C(CC1CCCC1)N(CC1CCN(Cc2ccc(C(F)(F)F)cc2)CC1)c1ccc(N2CCOCC2)c(F)c1,92%,97%,10%
COc1cc(CC(C)NCC(O)c2cccc(C(F)(F)F)c2)ccc1OCc1ccccc1 (stereo unspecified),93%,71%,2%
Cc1nc(C)c(-c2ccc(Oc3ccc(OC(F)(F)F)cc3)cc2)c(OC(=O)N(CCNC(C)C)C(C)C)c1Br.Cl,98%,97%,35%
O=C(Nc1ccccc1OC(F)(F)F)NC1CCC(CN2CCC(c3c[nH]c4ccccc34)CC2)CC1 (stereo unspecified),100% and 99%,60% and 70%,33% and 35%
O=C(/C=C/c1ccc(Cl)c(Cl)c1)Nc1cccc(CN2CCC(c3c[nH]c4ccccc34)CC2)c1,99%,91%,15%
O=C(/C=C/c1ccc(Cl)c(Cl)c1)N(Cc1ccccc1)C1CCC(CN2CCC(c3c[nH]c4ccccc34)CC2)CC1 (stereo unspecified),100%,59%,37%
